For 43 compounds, outcome and Potency results are on record in PubChem BioAssay (NCATS).

Structures are written as SMILES. Inconclusive results are not listed. Entries that show only a call come without a potency. Active and inactive are the calls of the source. Calls come from the whole dose curve; as a rule, active = well fitted curve in the direction sought with a large enough effect; inconclusive = small, poorly fitted or top-dose-only effect, or another doubt; inactive = no such curve, though single readings can be large; an effect the other way counts as inactive or inconclusive.

For experiment [1], the target named is Glucagon-like peptide 1 receptor (Homo sapiens) (UniProt P43220). The experiment is described as follows: qHTS of GLP-1 Receptor Agonists: LOPAC Validation (AID 624148).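 Note: higher luminescence signal means agonism.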 A digest of the protocol:
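HEK293 cells stably co-expressing a cAMP-responsive luciferase reporter and a hypersensitive GLP-1R were plated 12 h at 37 °C and exposed to compounds for 4-6 hr at 37 °C, 5% CO2. Luminescence was read 12 min after adding detection reagent.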

Experiment [2] in a line: qHTS of Nrf2 Activators: LOPAC Validation (AID 624149). A digest of the protocol:
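AREc32_Fluc cells, 1000/well, OPTI-MEM + 5% FBS, o/n 37 deg C 5% CO2; compound pin-transfer, 24 hr 37 deg C; Steady-Glo 30 min RT, luminescence read.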
(Quantitative high-throughput screening tests each substance at several concentrations.)

Experiment [3] is described as follows: HTS Assay for Allosteric Antagonists of the Human D2 Dopamine Receptor: Hit Validation in HTRF (AID 624455). The method, boiled down:
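HTRF read-out; cells stably expressing D1 receptor; hits scored for inhibition of D1-mediated response. Primary screen: calcium flux, force-coupled inducible Hek293 Trex D2 line, antagonism vs EC80 dopamine.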
A general note: TR-FRET usually uses a lanthanide donor and a delayed reading to cut background.

Sequence of Glucagon-like peptide 1 receptor (Homo sapiens) (P43220 whole entry, looked up): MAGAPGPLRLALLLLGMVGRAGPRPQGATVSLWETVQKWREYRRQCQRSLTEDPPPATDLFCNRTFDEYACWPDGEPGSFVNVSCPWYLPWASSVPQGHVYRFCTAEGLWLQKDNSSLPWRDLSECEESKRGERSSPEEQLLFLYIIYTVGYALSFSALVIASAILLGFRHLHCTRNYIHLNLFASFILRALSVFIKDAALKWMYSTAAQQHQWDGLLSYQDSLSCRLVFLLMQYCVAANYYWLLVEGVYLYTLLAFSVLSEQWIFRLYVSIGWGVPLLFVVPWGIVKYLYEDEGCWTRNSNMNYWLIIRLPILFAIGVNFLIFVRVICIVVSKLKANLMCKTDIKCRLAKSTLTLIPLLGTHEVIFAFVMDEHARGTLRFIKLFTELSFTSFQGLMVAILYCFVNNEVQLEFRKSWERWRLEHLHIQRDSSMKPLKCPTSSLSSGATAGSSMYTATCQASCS

For the compound `COc1ccc2c(c1OC)C(=O)O[C@@H]2[C@H]1c2c(cc3c(c2OC)OCO3)CCN1C`, the outcome in experiment [1] and in experiment [2] was inactive.

For the compound `NS(=O)(=O)c1cc2c(cc1Cl)NC(C1CC3C=CC1C3)NS2(=O)=O` (stereo not given), the compound was called inactive in experiment [1] and in experiment [2].

With `CN1C[C@H](C(=O)N[C@]2(C)O[C@@]3(O)[C@@H]4CCCN4C(=O)[C@H](Cc4ccccc4)N3C2=O)C[C@@H]2c3cccc4[nH]cc(c34)C[C@H]21`, the result in experiment [1] and in experiment [2] was inactive.

Regarding `CCN(CC)CCOCCOC(=O)C1(c2ccccc2)CCCC1`, the result in experiment [1] and in experiment [2] was inactive.

`NC(N)=NC(=O)Cc1c(Cl)cccc1Cl`: the compound was classed as inactive in experiment [1] and in experiment [2].

With `CC[N+](C)(C)c1cccc(O)c1`, the compound was classed as inactive in experiment [1] and in experiment [2].

Consider `CC1=C(C)C(=O)C(CCCCC#CCCCC#CCO)=C(C)C1=O`, for which the call in experiment [1] was inactive.

`C#CCN(C)CCCOc1ccc(Cl)cc1Cl`: the compound was classed as inactive in experiment [1] and in experiment [2].

As to `CCCN1C[C@H](CSC)C[C@@H]2c3cccc4[nH]cc(c34)C[C@H]21`, the call in experiment [1] and in experiment [2] was inactive.

For the compound `CCn1cc(C(=O)O)c(=O)c2cc3c(cc21)OCO3`, the result in experiment [1] and in experiment [2] was inactive.

Take `COC(=O)[C@@H](N)Cc1ccc(O)c(O)c1`: the outcome in experiment [1] and in experiment [2] was inactive.

Take `CCOC(=O)C1=C(C)NC(C)=C(C(=O)OC)C1c1cccc(Cl)c1Cl` (stereo not given): the compound was classed as inactive in experiment [1] and in experiment [2].

With `C[n+]1cc2c3c(ccc2c2ccc4cc5c(cc4c21)OCO5)OCO3`, the result in experiment [1] and in experiment [2] was inactive.

Take `CN(C)CCN(Cc1cccs1)c1ccccn1`: the call in experiment [1] and in experiment [2] was inactive.

Take `CN(C)CCCN1c2ccccc2Sc2ccccc21`: the compound was called inactive in experiment [1] and in experiment [2].

For `COC(=O)C1=C(C)NC(C)=C(C(=O)OCCN(C)Cc2ccccc2)C1c1cccc([N+](=O)[O-])c1` (stereo not given), the outcome in experiment [1] was inactive.

In the case of `CC(C(=O)O)c1ccc(CC2CCCC2=O)cc1` (stereo not given), the compound was classed as inactive in experiment [1] and in experiment [2].

`CCCCNc1ccc(C(=O)OCCN(C)C)cc1`: the outcome in experiment [1] and in experiment [2] was inactive.

On to `C[C@@H](O)[C@H]1C(=O)N2C(C(=O)O)=C(SCCN=CN)C[C@H]12`, for which the call in experiment [1] and in experiment [2] was inactive.

Regarding `O=C1CC2(CCCC2)CC(=O)N1CCCCN1CCN(c2ncccn2)CC1`, the compound was classed as inactive in experiment [1] and in experiment [2].

Take `CN(C)[C@@H]1C(=O)C(C(N)=O)=C(O)[C@@]2(O)C(=O)C3=C(O)c4c(O)ccc(Cl)c4[C@@H](O)[C@H]3C[C@@H]12`: the compound was called inactive in experiment [1] and in experiment [2].

On to `COc1ccc(CN(CCN(C)C)c2ccccn2)cc1`, for which the compound was classed as inactive in experiment [1] and in experiment [2].

`c1ccc2c(c1)CCCC2C1=NCCN1` (stereo not given): the compound was called inactive in experiment [1] and in experiment [2].

Take `O=C(O)CP(=O)(O)O`: the result in experiment [1] and in experiment [2] was inactive.

Turning to `CCCOc1ccccc1-c1nc2n[nH]nc2c(=O)[nH]1`, the compound was classed as inactive in experiment [1] and in experiment [2].

As for `C=CCc1ccccc1OCC(O)CNC(C)C` (stereo not given), the compound was called inactive in experiment [1] and in experiment [2].

Regarding `NC1=NCC2c3ccccc3Cc3ccccc3N12` (stereo not given), the call in experiment [1] and in experiment [2] was inactive.

On to `CN/C(=C\[N+](=O)[O-])NCCSCc1ccc(CN(C)C)o1`, for which, in experiment [1], the call was inactive.

As for `CCCC(C(=O)OCCN(CC)CC)(c1ccccc1)c1ccccc1`, the call in experiment [1] and in experiment [2] was inactive.

`CN(C)CC[C@@H](c1ccc(Br)cc1)c1ccccn1`: the result in experiment [1] and in experiment [2] was inactive.

For the compound `CCc1cccc(N(C)C(N)=Nc2cccc3ccccc23)c1`, the result in experiment [1] and in experiment [2] was inactive.

On to `CCC(=O)c1ccc2c(c1)N(CCCN(C)C)c1ccccc1S2`, for which the compound was called inactive in experiment [1] and in experiment [2].

As to `COc1cc(C(=O)OCCCN2CCCN(CCCOC(=O)c3cc(OC)c(OC)c(OC)c3)CC2)cc(OC)c1OC`, the compound was classed as inactive in experiment [1] and in experiment [2].

Turning to `NC(=O)c1cn(Cc2c(F)cccc2F)nn1`, the compound was classed as inactive in experiment [1] and in experiment [2].

Consider `Cc1scc2c1N(C(=O)CN1CCN(C)CC1)c1ccccc1NC2=O`, for which the call in experiment [1] and in experiment [2] was inactive.

For `CC(C)COCC(CN(Cc1ccccc1)c1ccccc1)N1CCCC1` (stereo not given), the result in experiment [1] and in experiment [2] was inactive. For the same compound, the Potency entry in experiment [3] was “inactive”.

With `OC(CCN1CCCCC1)(c1ccccc1)C1CCCCC1` (stereo not given), the compound was classed as inactive in experiment [1] and in experiment [2]. Further, the Potency result in experiment [3] is “inactive”.

With `COCCOC(=O)C1=C(C)NC(C)=C(C(=O)OC(C)C)C1c1cccc([N+](=O)[O-])c1` (stereo not given), the outcome in experiment [1] and in experiment [2] was inactive.

Regarding `CC(=O)[C@@]1(O)CC[C@H]2[C@@H]3CCC4=CC(=O)CC[C@]4(C)[C@H]3CC[C@@]21C`, the outcome in experiment [1] and in experiment [2] was inactive. In addition, the Potency result in experiment [3] is “inactive”.

With `c1cnc(N2CCN(Cc3ccc4c(c3)OCO4)CC2)nc1`, the call in experiment [1] and in experiment [2] was inactive. Further, in experiment [3], the Potency result is “inactive”.

As to `Cc1nnc(SCC2=C(C(=O)O)N3C(=O)[C@@H](NC(=O)Cn4cnnn4)[C@H]3SC2)s1`, the call in experiment [1] and in experiment [2] was inactive. Besides, the Potency entry in experiment [3] was “inactive”.

On to `O=C(CCCN1CCC(O)(c2cccc(C(F)(F)F)c2)CC1)c1ccc(F)cc1`, for which the result in experiment [1] and in experiment [2] was inactive. For the same compound, the Potency result in experiment [3] was “inactive”.

For the compound `Cc1nc2sccn2c(=O)c1CCN1CCC(=C(c2ccc(F)cc2)c2ccc(F)cc2)CC1`, the result in experiment [1] and in experiment [2] was inactive. In experiment [3], the Potency entry was “inactive”.
